In PubChem BioAssay (NCATS):
Inconclusive results are not listed. Unless noted, the call rests on the fitted dose curve; in most records, active means well fitted curve in either direction with a large enough effect (not every such curve was filed as active); inconclusive means small, poorly fitted or top-dose-only effect, or another doubt; inactive means flat fitted curve, though single readings scatter.

Key:
[1] = AP1 Signaling Pathway (AID 357); conditions: ME-180 AP-1-bla reporter, EGF-induced, beta-lactamase ratio, 5 h; at 17.2 µM (top of the series) unless noted;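 further: ME-180 reporter cells stimulated with EGF at its EC50 level; on the % scale 0 is the no-effect control and ±100 the full control effect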
Method in brief: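 AP-1-bla ME-180 cells, Opti-MEM + 0.5% dialyzed FBS, plated overnight 37 °C. Cpd titration + EC50 EGF, 5 h 37 °C. CCF4 2.5 h RT; ex 405, em 460/530 ratio → %activity, AC50.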

[2] = NFAT Signaling Pathway (AID 444); conditions: Jurkat NFAT-bla M1, carbachol, beta-lactamase ratio, 5 h; at 17.2 µM (top of the series) unless noted;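 further: carbachol stimulus at about its EC50 of 1 µM final; on the % scale 0 is the no-effect control and ±100 the full control effect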
Method in brief: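 Read-out: CCF4 FRET ratio (460 nm/530 nm) after 1 h RT dye loading, used for %activity and AC50 from titration series. Cells: Jurkat NFAT-β-lactamase/M1 line, treated with compound plus 1 uM carbachol for 5 h, 37 °C.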

[3] = Stat Signaling Pathway (AID 446); conditions: ME-180 SIE beta-lactamase reporter, IL-6 stimulated, 5 h; at 17.2 µM (top of the series) unless noted;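 further: ME-180 cervical cancer cells given 40 pM IL-6 alongside compound; SIE-controlled beta-lactamase reporter measured as 460/530 nm FRET emission ratio; on the % scale 0 is the no-effect control and ±100 the full control effect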
Method in brief: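 ME-180 SIE-bla cells; overnight plating; cpd + IL-6 40 pM, 5 h, 37 C; LiveBLAzer 2.5 h RT; 460/530 nm emission ratio. Normalized to 300 pM IL-6 and 125 nM JAK inhibitor controls.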

[4] = target: Glucocorticoid receptor (Homo sapiens) (UniProt P04150); test: GR-GFP Redistribution (AID 450;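 active means compounds whose dose series gives a full or clear partial fitted curve of increased nuclear translocation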; further: potency means the concentration at half of the fitted maximal effect)
Sequence of Glucocorticoid receptor (Homo sapiens) (P04150 whole entry, looked up): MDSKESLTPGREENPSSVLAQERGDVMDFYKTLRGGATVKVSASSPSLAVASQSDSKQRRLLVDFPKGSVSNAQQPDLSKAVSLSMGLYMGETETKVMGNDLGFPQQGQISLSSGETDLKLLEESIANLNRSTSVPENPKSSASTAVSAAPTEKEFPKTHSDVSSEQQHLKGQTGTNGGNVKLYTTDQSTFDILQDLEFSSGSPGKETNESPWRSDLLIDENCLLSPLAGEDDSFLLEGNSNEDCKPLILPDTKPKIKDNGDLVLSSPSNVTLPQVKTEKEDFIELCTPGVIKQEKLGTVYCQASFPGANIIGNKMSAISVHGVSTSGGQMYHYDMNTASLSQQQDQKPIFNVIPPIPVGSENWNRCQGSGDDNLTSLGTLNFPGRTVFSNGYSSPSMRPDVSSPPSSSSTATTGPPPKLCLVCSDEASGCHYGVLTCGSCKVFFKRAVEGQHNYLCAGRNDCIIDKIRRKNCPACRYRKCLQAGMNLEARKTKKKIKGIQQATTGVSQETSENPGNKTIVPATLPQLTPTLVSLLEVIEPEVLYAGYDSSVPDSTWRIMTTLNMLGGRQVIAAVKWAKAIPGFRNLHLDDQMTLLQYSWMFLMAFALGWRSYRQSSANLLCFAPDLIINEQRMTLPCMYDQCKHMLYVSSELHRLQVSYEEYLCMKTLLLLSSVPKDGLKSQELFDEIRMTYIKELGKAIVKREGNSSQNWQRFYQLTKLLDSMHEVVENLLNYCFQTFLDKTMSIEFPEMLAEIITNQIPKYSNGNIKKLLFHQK

CCCC(CCC(=O)Nc1ccc(C(=O)OC)cc1)C(=O)O (centres undefined)
inactive: activity change, negative = inhibition [1] -9.55% | activity change, negative = inhibition [2] -16.6% | activity, negative = inhibition [3] 11.7% | Potency [4] > 20.6 µM

CC(O)CNc1nc2c(c(=O)n(C)c(=O)n2C)n1CCc1ccccc1 (centres undefined)
inactive: activity change, negative = inhibition [1] -2.48% | activity change, negative = inhibition [2] -12.9% | activity, negative = inhibition [3] -8.4% | Potency [4] > 20.6 µM

O=C(C1CC1(c1ccccc1)c1ccccc1)N1CCOCC1 (centres undefined)
inactive: activity change, negative = inhibition [1] -9.16% | activity change, negative = inhibition [2] 10.4% | activity, negative = inhibition [3] 0.797% | Potency [4] > 20.6 µM

O=C1NCC(COCC2CC=CCC2)O1 (centres undefined)
inactive: activity change, negative = inhibition [1] 9.6% | activity change, negative = inhibition [2] 15% | activity, negative = inhibition [3] 2.08% | Potency [4] > 20.6 µM

COC(=O)NC(Nc1sc2c(c1C(N)=O)CCCC2)(C(=O)OC)C(F)(F)F (centres undefined)
inactive: activity change, negative = inhibition [1] 2.66% | activity change, negative = inhibition [2] 11.9% | activity, negative = inhibition [3] 5.04% | Potency [4] > 20.6 µM

CCOc1nc(Oc2cccc(C(=O)O)c2)nc(Oc2cccc(C(=O)O)c2)n1
inactive: activity change, negative = inhibition [1] 29.4% | activity change, negative = inhibition [2] 0.693% | activity, negative = inhibition [3] 8.24% | Potency [4] > 20.6 µM

Cc1nnc2n(Cc3ccccc3)c(=O)c3c4c(sc3n12)COC(C(C)C)C4 (centres undefined)
inactive: activity change, negative = inhibition [1] 10.6% | activity change, negative = inhibition [2] -9.5% | activity, negative = inhibition [3] 5.19% | Potency [4] > 20.6 µM

N#Cc1nc(-c2ccc(F)cc2)oc1N1CCCC1
inactive: activity change, negative = inhibition [1] 0.0908% | activity change, negative = inhibition [2] -1.86% | activity, negative = inhibition [3] -3.18% | Potency [4] > 20.6 µM

COc1ccc(OC)c(C2C(C(=O)c3sc(C)nc3C)=C(O)C(=O)N2CCN2CCOCC2)c1 (centres undefined)
inactive: activity change, negative = inhibition [1] 4.44% | activity change, negative = inhibition [2] 16.6% | activity, negative = inhibition [3] -1.07% | Potency [4] > 20.6 µM

COc1ccc(C2CC(=O)C(C=NCCN3CCOCC3)=C(O)C2)cc1 (centres undefined)
inactive: activity change, negative = inhibition [1] 18.9% | activity change, negative = inhibition [2] -9.07% | activity, negative = inhibition [3] -0.652% | Potency [4] > 20.6 µM

O=C1C(=O)N(CCN2CCOCC2)C(c2ccccn2)/C1=C(/O)c1ccc(F)cc1 (centres undefined)
inactive: activity change, negative = inhibition [1] 10.4% | activity change, negative = inhibition [2] 21.3% | activity, negative = inhibition [3] -1.73% | Potency [4] > 20.6 µM

CC1(C)CC(=O)C2=C(C1)N(Cc1ccco1)C(=O)C2(O)C(F)(F)F (centres undefined)
inactive: activity change, negative = inhibition [1] 11.1% | activity change, negative = inhibition [2] -3.91% | activity, negative = inhibition [3] -2.61% | Potency [4] > 20.6 µM

CCOc1cccc(C2C(C#N)=C(N)Oc3cc(C)oc(=O)c32)c1OCC (centres undefined)
inactive: activity change, negative = inhibition [1] -17.6% | activity change, negative = inhibition [2] 9.73% | activity, negative = inhibition [3] -12.7% | Potency [4] > 20.6 µM

CCOc1ccc(C2/C(=C(/O)c3ccc(OC)cc3)C(=O)C(=O)N2c2cc(C)on2)cc1OC (centres undefined)
inactive: activity change, negative = inhibition [1] -11.1% | activity change, negative = inhibition [2] -0.187% | activity, negative = inhibition [3] -9.83% | Potency [4] > 20.6 µM

CCN(CC)C(=O)COn1c(SCC(=O)N(CC)CC)nc2ccccc2c1=O
inactive: activity change, negative = inhibition [1] -3.71% | activity change, negative = inhibition [2] 17.3% | activity, negative = inhibition [3] 9.4% | Potency [4] > 20.6 µM

O=C(c1cncc(Br)c1)N1CCCc2ccccc21
inactive: activity change, negative = inhibition [1] 2.83% | activity change, negative = inhibition [2] -6.51% | activity, negative = inhibition [3] -1.14% | Potency [4] > 20.6 µM

Cc1cc(O)c(C(C)C)cc1N=C1CSC(=O)N1
inactive: activity change, negative = inhibition [1] -11.9% | activity change, negative = inhibition [2] -9.06% | activity, negative = inhibition [3] -6.54% | Potency [4] > 20.6 µM

Nc1c(C(=O)NCc2ccco2)sc2nc(N3CCOCC3)c3c(c12)CCCC3
inactive: activity change, negative = inhibition [1] -27.5% | activity change, negative = inhibition [2] 16.8% | activity, negative = inhibition [3] -13.4% | Potency [4] > 20.6 µM

CCOc1ccc(-c2nnc3sc(-c4c(OC)cccc4OC)nn23)cc1
inactive: activity change, negative = inhibition [1] 3.89% | activity change, negative = inhibition [2] -3.46% | activity, negative = inhibition [3] 8.95% | Potency [4] > 20.6 µM

CCNC(=O)Nn1c(C)nnc1C
inactive: activity change, negative = inhibition [1] 15.4% | activity change, negative = inhibition [2] -5.86% | activity, negative = inhibition [3] 6.6% | Potency [4] > 20.6 µM

CC(C(=O)N1CCCCC1)N1C(=O)c2ccccc2C1=O (centres undefined)
inactive: activity change, negative = inhibition [1] 0.952% | activity change, negative = inhibition [2] 8.42% | activity, negative = inhibition [3] 3.42% | Potency [4] > 20.6 µM

CN1CCN(c2ncnc3c2[nH]c2ccc(F)cc23)CC1
inactive: activity change, negative = inhibition [1] 7.75% | activity change, negative = inhibition [2] -5.03% | activity, negative = inhibition [3] 11.7% | Potency [4] > 20.6 µM

N#Cc1c(N)nc(SCC(=O)NCCc2ccccc2)c(C#N)c1-c1cccs1
inactive: activity change, negative = inhibition [1] 0.711% | activity change, negative = inhibition [2] 15.3% | activity, negative = inhibition [3] 5.35% | Potency [4] > 20.6 µM

Cc1c(=O)n(OCc2c(F)cccc2F)c2ccccc2[n+]1[O-]
inactive: activity change, negative = inhibition [1] -5.17% | activity change, negative = inhibition [2] -0.573% | activity, negative = inhibition [3] 2.13% | Potency [4] > 20.6 µM

O=CN1CCN(C(=O)CN2C(=O)c3ccccc3C2=O)CC1
inactive: activity change, negative = inhibition [1] 10.2% | activity change, negative = inhibition [2] 11.9% | activity, negative = inhibition [3] 6.47% | Potency [4] > 20.6 µM

CCCCn1c(=O)n(C)c(=O)c2c3c(sc21)COC(C)(C)C3
inactive: activity change, negative = inhibition [1] -4.87% | activity change, negative = inhibition [2] 5.64% | activity, negative = inhibition [3] -7.31% | Potency [4] > 20.6 µM
